For 14 targets, log2 fold change results are on record in the supplement of paper PMC10849652.

Test in all cases: log2 fold change, soluble protein after heating vs DMSO (PISA); higher = thermal stabilisation; K562 lysate, 10 uM; active = over 0.2 and 3.5 SD of the protein, either way, in both replicates (recomputed)
Compound in one experiment: Cc1cn(-c2cc(NC(=O)c3ccc(C)c(Nc4nccc(-c5cccnc5)n4)c3)cc(C(F)(F)F)c2)cn1 [nilotinib]
Summed up:
(§1)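 Log-two fold change in thermal stability relative to solvent controls is reported from duplicates. For each sample, crude K562 extract from dounce-homogenised pellets in PBS pH 7.4 with 1 mM MgCl2, at 1 mg/mL protein, was treated with 10 μM compound for 30 min. Aliquots heated for 3 min across 48°C-58°C were pooled, brought to 0.5% NP-40 at 4°C and cleared at 21,000xg for 90 min. The supernatant was quantified by TMTpro 16plex LC-MS/MS with channel sums equalised.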

Compound in experiment [1]: Cc1nc(Nc2n[nH]c3c2CN(C(=O)N[C@H](CN(C)C)c2ccccc2)C3(C)C)c2sccc2n1
Summed up: as §1

Compound in a further experiment: Cc1nc(Nc2ncc(C(=O)Nc3c(C)cccc3Cl)s2)cc(N2CCN(CCO)CC2)n1 [dasatinib]
Summed up:
as §1

Compound in experiment [2]: Cc1ncc(-c2ccnc(Nc3ccc(S(C)(=O)=O)cc3)n2)n1C(C)C
Summed up:
as §1

Compound in experiment [3]: Cn1cc(-c2ccc3c(c2)CCN3C(=O)Cc2cccc(C(F)(F)F)c2)c2c(N)ncnc21
The gist of the method:
as §1

Compound in another experiment: Cn1cc(CNCC2CCN(c3ncc(C(=O)NO)cn3)CC2)c2ccccc21 [quisinostat]
The gist of the method: as §1

Compound in a further experiment: Cn1cncc1[C@@](N)(c1ccc(Cl)cc1)c1ccc2c(c1)c(-c1cccc(Cl)c1)cc(=O)n2C [tipifarnib]
Summed up: as §1

Compound in experiment [4]: NC(=O)Nc1cc(-c2cccc(F)c2)sc1C(=O)N[C@H]1CCCNC1
The gist of the method: as §1

Compound in experiment [5]: NC1(c2ccc(-c3nc4ccn5c(=O)[nH]nc5c4cc3-c3ccccc3)cc2)CCC1
The gist of the method: as §1

Compound in experiment [6]: NC(=O)c1cnc(N[C@@H]2CCCC[C@@H]2N)nc1Nc1cccc(-n2nccn2)c1
Summed up: as §1

About 8,800 targets were measured; listed, in parts, are those with a hit and a random draw of the rest. About 0.5% of all pairs of compound and target were hits. Values without a mark were called inactive.

Chain of UniProt P49642 (P49642 whole entry, looked up): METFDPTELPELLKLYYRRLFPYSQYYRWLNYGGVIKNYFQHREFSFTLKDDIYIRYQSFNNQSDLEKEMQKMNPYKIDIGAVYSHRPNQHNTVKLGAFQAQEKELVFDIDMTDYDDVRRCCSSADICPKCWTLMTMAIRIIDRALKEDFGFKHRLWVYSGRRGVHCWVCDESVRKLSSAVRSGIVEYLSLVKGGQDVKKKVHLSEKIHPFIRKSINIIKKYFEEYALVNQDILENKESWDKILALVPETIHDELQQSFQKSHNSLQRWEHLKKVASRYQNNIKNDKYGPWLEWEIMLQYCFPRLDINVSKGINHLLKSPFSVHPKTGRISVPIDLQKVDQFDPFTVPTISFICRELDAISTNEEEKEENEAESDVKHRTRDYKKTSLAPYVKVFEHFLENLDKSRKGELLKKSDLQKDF
Chain of UniProt O43663 (O43663 whole entry, looked up): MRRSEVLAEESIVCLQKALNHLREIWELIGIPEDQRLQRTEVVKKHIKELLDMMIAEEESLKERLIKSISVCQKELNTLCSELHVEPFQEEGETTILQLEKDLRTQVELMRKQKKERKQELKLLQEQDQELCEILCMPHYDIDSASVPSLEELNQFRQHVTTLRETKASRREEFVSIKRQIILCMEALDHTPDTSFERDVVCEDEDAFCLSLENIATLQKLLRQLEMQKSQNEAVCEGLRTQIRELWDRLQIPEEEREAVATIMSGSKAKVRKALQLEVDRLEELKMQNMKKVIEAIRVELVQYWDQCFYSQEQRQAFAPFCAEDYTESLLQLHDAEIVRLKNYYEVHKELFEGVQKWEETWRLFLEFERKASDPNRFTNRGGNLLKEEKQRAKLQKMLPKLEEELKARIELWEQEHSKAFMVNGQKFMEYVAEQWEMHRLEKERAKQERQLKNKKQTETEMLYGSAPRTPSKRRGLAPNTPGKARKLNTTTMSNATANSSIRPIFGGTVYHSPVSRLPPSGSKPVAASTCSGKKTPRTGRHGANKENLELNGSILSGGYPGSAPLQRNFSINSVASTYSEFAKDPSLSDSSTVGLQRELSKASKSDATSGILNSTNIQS
Chain of UniProt Q8TBX8 (Q8TBX8 whole entry, looked up): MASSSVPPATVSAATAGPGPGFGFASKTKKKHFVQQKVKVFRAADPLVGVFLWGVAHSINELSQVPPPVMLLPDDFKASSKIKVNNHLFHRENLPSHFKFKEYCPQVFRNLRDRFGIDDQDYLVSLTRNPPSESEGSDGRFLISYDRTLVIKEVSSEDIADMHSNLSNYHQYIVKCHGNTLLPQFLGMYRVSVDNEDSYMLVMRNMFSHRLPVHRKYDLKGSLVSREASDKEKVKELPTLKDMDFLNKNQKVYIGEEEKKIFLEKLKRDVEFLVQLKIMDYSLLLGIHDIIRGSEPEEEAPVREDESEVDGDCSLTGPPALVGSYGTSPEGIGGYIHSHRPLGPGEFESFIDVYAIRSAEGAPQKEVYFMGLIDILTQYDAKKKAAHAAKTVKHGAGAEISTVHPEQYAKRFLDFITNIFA
Chain of UniProt O00541 (O00541 whole entry, looked up): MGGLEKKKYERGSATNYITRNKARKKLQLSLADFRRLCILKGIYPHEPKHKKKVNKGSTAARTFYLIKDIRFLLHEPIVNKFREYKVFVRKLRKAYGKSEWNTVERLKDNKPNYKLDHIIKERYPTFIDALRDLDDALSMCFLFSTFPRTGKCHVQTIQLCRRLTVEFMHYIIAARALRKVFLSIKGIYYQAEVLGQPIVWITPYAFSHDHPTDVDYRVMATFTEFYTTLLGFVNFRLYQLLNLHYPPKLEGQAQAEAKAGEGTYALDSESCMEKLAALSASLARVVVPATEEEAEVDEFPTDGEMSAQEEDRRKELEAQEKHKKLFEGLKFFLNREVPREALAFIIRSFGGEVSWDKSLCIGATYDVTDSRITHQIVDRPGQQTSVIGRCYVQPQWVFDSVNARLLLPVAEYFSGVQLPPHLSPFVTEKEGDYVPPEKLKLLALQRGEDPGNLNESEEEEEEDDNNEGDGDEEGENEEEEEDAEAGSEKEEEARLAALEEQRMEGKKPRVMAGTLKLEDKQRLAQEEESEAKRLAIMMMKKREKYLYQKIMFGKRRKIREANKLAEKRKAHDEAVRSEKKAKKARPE
Chain of UniProt P15735 (P15735 whole entry, looked up): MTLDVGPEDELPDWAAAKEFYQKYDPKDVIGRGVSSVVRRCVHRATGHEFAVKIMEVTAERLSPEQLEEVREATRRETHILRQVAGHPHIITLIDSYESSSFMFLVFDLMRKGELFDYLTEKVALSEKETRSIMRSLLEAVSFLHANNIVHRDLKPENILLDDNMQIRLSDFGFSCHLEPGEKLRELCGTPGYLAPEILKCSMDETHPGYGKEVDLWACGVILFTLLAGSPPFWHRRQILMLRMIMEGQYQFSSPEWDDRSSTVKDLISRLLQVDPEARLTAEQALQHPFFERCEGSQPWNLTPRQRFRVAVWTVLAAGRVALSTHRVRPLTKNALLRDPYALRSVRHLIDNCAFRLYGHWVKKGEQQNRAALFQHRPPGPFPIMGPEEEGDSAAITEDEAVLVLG
Chain of UniProt P18031 (P18031 whole entry, looked up): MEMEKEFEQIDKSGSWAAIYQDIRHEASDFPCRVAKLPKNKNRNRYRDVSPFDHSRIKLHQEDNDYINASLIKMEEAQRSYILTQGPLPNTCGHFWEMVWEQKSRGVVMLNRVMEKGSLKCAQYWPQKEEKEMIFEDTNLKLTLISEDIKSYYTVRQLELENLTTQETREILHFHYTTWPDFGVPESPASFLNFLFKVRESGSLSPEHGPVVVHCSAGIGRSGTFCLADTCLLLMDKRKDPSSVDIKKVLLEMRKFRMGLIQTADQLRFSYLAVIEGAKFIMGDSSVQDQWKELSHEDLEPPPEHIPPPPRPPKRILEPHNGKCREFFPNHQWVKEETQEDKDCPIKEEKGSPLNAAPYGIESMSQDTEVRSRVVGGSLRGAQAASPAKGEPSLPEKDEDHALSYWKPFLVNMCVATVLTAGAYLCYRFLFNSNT
Chain of UniProt P17706 (P17706 whole entry, looked up): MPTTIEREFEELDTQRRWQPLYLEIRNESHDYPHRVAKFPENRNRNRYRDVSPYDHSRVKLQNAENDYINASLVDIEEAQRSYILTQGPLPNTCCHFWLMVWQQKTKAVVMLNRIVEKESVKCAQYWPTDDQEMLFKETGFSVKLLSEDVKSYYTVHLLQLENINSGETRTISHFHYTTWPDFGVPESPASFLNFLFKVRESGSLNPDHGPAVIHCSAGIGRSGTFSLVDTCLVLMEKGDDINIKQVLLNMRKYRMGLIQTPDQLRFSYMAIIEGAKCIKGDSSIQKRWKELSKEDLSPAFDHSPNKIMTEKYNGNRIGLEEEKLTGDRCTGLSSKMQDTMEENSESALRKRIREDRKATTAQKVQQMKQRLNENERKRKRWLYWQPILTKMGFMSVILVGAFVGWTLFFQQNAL
Chain of UniProt P0CAP2 (P0CAP2 whole entry, looked up): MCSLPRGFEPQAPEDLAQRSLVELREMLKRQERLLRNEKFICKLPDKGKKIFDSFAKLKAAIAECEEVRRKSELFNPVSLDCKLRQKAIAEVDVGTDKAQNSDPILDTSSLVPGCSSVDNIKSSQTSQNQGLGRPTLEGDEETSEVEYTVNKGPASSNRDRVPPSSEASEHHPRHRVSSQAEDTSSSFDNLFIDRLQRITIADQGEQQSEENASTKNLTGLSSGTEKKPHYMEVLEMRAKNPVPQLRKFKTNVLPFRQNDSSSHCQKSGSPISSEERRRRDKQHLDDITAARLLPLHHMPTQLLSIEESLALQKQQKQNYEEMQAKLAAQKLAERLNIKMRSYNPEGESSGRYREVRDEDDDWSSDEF
Chain of UniProt Q9UBV8 (Q9UBV8 whole entry, looked up): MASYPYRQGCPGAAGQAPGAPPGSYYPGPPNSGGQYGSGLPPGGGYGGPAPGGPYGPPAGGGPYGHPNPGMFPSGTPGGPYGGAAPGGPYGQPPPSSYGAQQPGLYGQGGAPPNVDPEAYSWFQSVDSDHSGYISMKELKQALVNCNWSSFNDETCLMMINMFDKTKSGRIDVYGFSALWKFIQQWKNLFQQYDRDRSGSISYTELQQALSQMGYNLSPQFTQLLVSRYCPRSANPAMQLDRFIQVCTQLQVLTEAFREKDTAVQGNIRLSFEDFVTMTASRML
Chain of UniProt Q9UMR5 (Q9UMR5 whole entry, looked up): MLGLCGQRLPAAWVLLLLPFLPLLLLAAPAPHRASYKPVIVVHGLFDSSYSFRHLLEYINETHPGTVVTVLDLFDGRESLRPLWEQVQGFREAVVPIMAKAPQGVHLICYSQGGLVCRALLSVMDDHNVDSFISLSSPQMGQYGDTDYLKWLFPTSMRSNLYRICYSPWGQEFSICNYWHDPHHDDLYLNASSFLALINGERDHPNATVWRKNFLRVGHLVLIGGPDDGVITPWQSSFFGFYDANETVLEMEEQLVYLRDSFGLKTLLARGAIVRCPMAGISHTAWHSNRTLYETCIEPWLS
Chain of UniProt Q13492 (Q13492 whole entry, looked up): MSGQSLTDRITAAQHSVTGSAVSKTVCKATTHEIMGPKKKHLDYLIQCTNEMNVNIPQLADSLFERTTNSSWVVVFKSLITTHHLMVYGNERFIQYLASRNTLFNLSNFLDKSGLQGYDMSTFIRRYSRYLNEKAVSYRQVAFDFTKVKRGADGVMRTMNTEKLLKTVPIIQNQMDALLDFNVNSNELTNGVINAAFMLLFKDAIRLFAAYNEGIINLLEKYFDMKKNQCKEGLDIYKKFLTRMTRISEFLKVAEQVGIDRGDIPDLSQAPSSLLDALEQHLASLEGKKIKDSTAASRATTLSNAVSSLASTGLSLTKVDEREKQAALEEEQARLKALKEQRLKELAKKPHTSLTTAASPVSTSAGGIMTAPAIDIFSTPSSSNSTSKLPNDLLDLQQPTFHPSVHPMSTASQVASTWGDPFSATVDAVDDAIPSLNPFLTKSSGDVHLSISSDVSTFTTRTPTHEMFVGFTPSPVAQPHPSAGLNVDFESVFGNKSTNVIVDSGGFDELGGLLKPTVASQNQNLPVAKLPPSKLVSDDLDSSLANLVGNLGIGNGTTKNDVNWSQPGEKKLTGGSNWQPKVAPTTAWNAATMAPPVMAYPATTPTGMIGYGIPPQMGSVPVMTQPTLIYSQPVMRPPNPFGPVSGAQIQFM

On to PDE4DIP (UniProt E9PS60), for which the log2 fold change in the experiment with nilotinib is -0.074; in experiment [1] it was 0.052; in the experiment with dasatinib, -0.158; in experiment [2], -0.045; in [3], -0.073; in the experiment with quisinostat it was -0.256. The log2 fold change is 0.081 in the experiment with tipifarnib, -0.205 in experiment [4] and -0.025 in experiment [5].
PRIM1 (UniProt P49642): the log2 fold change in the experiment with nilotinib is 0; in experiment [1], -0.011; with dasatinib, -0.05; in experiment [2], -0.006; in experiment [3] it was 0.019; with quisinostat, 0.014. For the same target, the log2 fold change with tipifarnib is -0.022; in experiment [4], 0.028; in experiment [6] it was 0.001; in experiment [5] it was -0.031.
For the target PPT2 isoform 3 (UniProt Q9UMR5), the log2 fold change was 0.01 with nilotinib; -0.019 in [1]; 0.006 with dasatinib; -0.019 in experiment [2]; 0.025 in experiment [3]; -0.004 with quisinostat. Moreover, the log2 fold change with tipifarnib is -0.025; in experiment [4], 0.032; in experiment [6], 0.002; in experiment [5], 0.02.
On to PICALM (UniProt Q13492), for which the log2 fold change with nilotinib was -0.012; in experiment [1], -0.01; with dasatinib, -0.036; in experiment [2], -0.009; in experiment [3], 0.001; in the experiment with quisinostat it was -0.003. The log2 fold change in the experiment with tipifarnib is -0.042; in [4], -0.018; in [6], 0.012; in experiment [5], 0.007.
For the target PHKG2 (UniProt P15735), the log2 fold change with nilotinib was -0.022; in experiment [1], 0.598 (active); with dasatinib, -0.03; in experiment [2] it was 0.046; in experiment [3], 0.037; with quisinostat, -0.069. Also, the log2 fold change in the experiment with tipifarnib is 0.038; in experiment [4], 0.979 (active); in experiment [6] it was -0.042; in experiment [5], -0.073.
For PES1 (UniProt O00541), the log2 fold change is -0.004 in the experiment with nilotinib; 0.006 in experiment [1]; 0.016 in the experiment with dasatinib; -0.034 in experiment [2]; 0.001 in experiment [3]; -0.067 with quisinostat. Also, the log2 fold change in the experiment with tipifarnib was 0.001; in experiment [4], 0.026; in experiment [6] it was 0.015; in experiment [5] it was -0.047.
As for PRC1 (UniProt O43663), the log2 fold change in the experiment with nilotinib was 0.013; in experiment [1], -0.008; with dasatinib it was -0.012; in experiment [2] it was -0.007; in experiment [3], 0.05; with quisinostat it was -0.035. The log2 fold change is -0.011 with tipifarnib, 0.009 in experiment [4], -0.002 in [6] and -0.044 in experiment [5].
For the target PTPN1 (UniProt P18031), the log2 fold change is -0.001 with nilotinib; 0.019 in experiment [1]; -0.062 with dasatinib; 0.007 in [2]; 0.027 in experiment [3]; -0.051 with quisinostat. Also, the log2 fold change with tipifarnib is -0.032; in experiment [4], 0.039; in [6], 0.026; in experiment [5], 0.021.
Consider PTPN2 (UniProt P17706), for which the log2 fold change with nilotinib was 0; in experiment [1], 0.026; with dasatinib it was -0.026; in experiment [2], -0.041; in experiment [3] it was 0.014; in the experiment with quisinostat, -0.067. The log2 fold change with tipifarnib was -0.001; in experiment [4] it was 0.025; in [6] it was 0.006; in experiment [5], -0.005.
In the case of PCBP2 (UniProt H3BRU6), the log2 fold change with nilotinib was 0.066; in experiment [1] it was 0.04; with dasatinib it was 0.079; in experiment [2], 0.027; in [3], -0.082; with quisinostat, -0.119. Moreover, the log2 fold change with tipifarnib was -0.095; in [4], 0.042; in experiment [6], -0.023; in experiment [5], 0.084.
Regarding PIP4K2C (UniProt Q8TBX8), the log2 fold change with nilotinib was 0.169; in experiment [1], -0.015; with dasatinib, 0.047; in experiment [2], 0.298; in [3], 0.029; with quisinostat, -0.095. Further, the log2 fold change with tipifarnib is -0.012; in experiment [4], 0.035; in experiment [6], 0.033; in [5], -0.085.
For the target PPP3CA isoform 2 (UniProt Q08209), the log2 fold change with nilotinib is 0.241 (active); in experiment [1], 0.121; with dasatinib it was 0.027; in experiment [2], -0.082; in experiment [3], -0.03; with quisinostat it was -0.051. The log2 fold change in the experiment with tipifarnib is 0.037; in experiment [4] it was 0.048; in experiment [6], -0.005; in experiment [5] it was -0.002.
For PEF1 (UniProt Q9UBV8), the log2 fold change was 0.026 with nilotinib; 0.013 in [1]; 0.012 with dasatinib; -0.015 in experiment [2]; -0.004 in [3]; 0.08 with quisinostat. In addition, the log2 fold change is 0.028 with tipifarnib, -0.018 in experiment [4], 0.005 in experiment [6] and 0.011 in experiment [5].
Regarding POLR2M (UniProt P0CAP2), the log2 fold change was -0.033 with nilotinib; -0.014 in experiment [1]; -0.032 in the experiment with dasatinib; 0.012 in [2]; -0.056 in experiment [3]; -0.015 in the experiment with quisinostat. Further, the log2 fold change with tipifarnib was 0.007; in [4], 0.012; in [6], 0.002; in experiment [5] it was 0.014.
